Rows were chosen to be rich in hits. Some 2.8% of all compounds tested hit in one or more screens of this group.
HSP90 inh – inhibitors of HSP90 luciferase refolding in rabbit reticulocyte lysate; luciferase refolding luminescence, 3 h; inhibition, % at 5.6 µM; 290,000 tested, 0.91% active; AID 1789;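 active = inhibition above the screen-wide mean plus 3 SD, computed separately per campaign, cut at about 16% in these data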;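 also: 0% = DMSO wells and 100% = 60 µM geldanamycin wells; inhibitors lower the luminescence because luciferase stays unfolded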
SENP8 block-1 – blocks the human protease SENP8; Q96LD8; 330,000 tested, 1.2% active; AID 2540; purified SENP8, Z-RLRGG-aminoluciferin cleavage, luminescence; inhibition, % at 10 µM; in the data active = inhibition above about 50%
SENP8 block-2 – SENP8 (human) protease inhibition | Q96LD8 | recombinant SENP8, Nedd8 substrate fluorescence | inhibition, % at 20 µM | 360,000 tested, 0.64% active | AID 602440; in the data active = inhibition mostly above about 40%, no sharp cut-off; inactive = mostly below about 27%
SENP7 block – blocks the human protease SENP7. Q9BQF6. AID 434973. recombinant SENP7, Z-RLRGG-aminoluciferin luminescence, 40 min. 330,000 tested, 1.5% active. inhibition, % at 5 µM;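 active = inhibition above about 50% at the single test dose, limit read from the data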;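 also: plate controls were DMSO with enzyme for no effect and no enzyme buffer wells for full effect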
Target sequence (Q9BQF6 706-1050 limits assumed): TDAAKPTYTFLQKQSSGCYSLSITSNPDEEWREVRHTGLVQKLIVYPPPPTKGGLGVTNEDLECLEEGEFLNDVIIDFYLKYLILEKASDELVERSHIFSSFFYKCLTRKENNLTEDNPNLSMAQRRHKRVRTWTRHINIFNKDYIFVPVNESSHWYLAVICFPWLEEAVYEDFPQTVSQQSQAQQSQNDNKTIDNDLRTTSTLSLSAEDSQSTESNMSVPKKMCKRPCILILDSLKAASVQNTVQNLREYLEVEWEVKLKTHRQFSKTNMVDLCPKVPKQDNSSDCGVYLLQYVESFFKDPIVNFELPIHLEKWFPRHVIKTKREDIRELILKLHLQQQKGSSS
SENP6 block – inhibitors of human SENP6 protease. Q9GZR1. Recombinant SENP6 catalytic domain, aminoluciferin luminescence. inhibition, % at 10 µM. 330,000 tested, 1.8% active. AID 2599;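 active = inhibition above about 50% at the single tested dose, limit read from the data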;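 also: plate controls were DMSO wells with enzyme for no effect and DMSO wells lacking enzyme for full effect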
HSP90 inh confirm – HSP90 inhibition, confirmation assay; shares compounds with HSP90 inh; rabbit reticulocyte lysate, luciferase refolding luminescence, 3 h; inhibition, % at 5.9 µM; 2,300 tested, 64% active; AID 1846; in the data active = inhibition above about 18%;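 also: 0% = vehicle wells and 100% = reference inhibitor wells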
FLuc counter – firefly luciferase inhibition, HSP90 counter-screen; shares compounds with HSP90 inh; purified native firefly luciferase, luminescence; inhibition, % at 5.9 µM; 2,300 tested, 48% active;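 active = inhibition above the mean inhibition of all tested sample wells plus 3 SD, cut at about 10% in these data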;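 also: 0% = DMSO with luciferase and 100% = wells lacking luciferase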
SENP8 conf – human SENP8 inhibition, confirmed; shares compounds with SENP7 block; inhibition, % at 12.5 µM; 6,200 tested, 40% active; Recombinant SENP8, Z-RLRGG-aminoluciferin luminescence, 60 min;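 active = mean inhibition across replicates above about 50%, limit read from the data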
SENP6 conf – confirmation of human SENP6 protease inhibitors. shares compounds with SENP7 block. recombinant SENP6, Z-RLRGG-aminoluciferin luminescence. inhibition, % at 12.5 µM. 6,200 tested, 58% active. AID 488915
SENP7 conf – human SENP7 inhibition, confirmed; shares compounds with SENP7 block; recombinant SENP7, Z-RLRGG-aminoluciferin luminescence, 40 min; 6,200 tested, 69% active; inhibition, % at 12.5 µM
Casp3 SENP sel – caspase-3 inhibition (SENP selectivity assay). shares compounds with SENP7 block. purified caspase-3, Z-DEVD-aminoluciferin luminescence, 60 min. inhibition, % at 12.5 µM. 6,200 tested, 60% active;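 active = mean inhibition above about 50%, limit read from the data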;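 also: plate controls were enzyme with DMSO for no effect and wells without caspase-3 for full effect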
Luc interf – interferes with luciferase luminescence in SENP counter-screen; 6,200 tested, 39% active; Pre-incubated SENP8/Z-RLRGG-aminoluciferin, luciferase luminescence interference; shares compounds with SENP7 block; inhibition, % at 12.5 µM; AID 488919;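 active = mean inhibition above about 50% when retested at one dose, limit read from the data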;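 also: plate controls were DMSO wells with completed reaction for no effect and substrate without enzyme for full effect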
An asterisk follows results filed as active.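 The calls were made as follows, unless noted: active = mean inhibition above about 50% in the one-dose retest (limit read from the data); inactive = the rest.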

What do the screens show for `Cc1oc(-c2nc3ccccc3n2C)cc1C(=O)c1ccccc1`?
HSP90 inh: 17.3*; SENP8 block-1: 85.1*; SENP8 block-2: -58.2; SENP7 block: 47.5; SENP6 block: 94.0*; HSP90 inh confirm: 56.6*; FLuc counter: 46.2*; SENP8 conf: 93.8*; SENP6 conf: 94.5*; SENP7 conf: 100.7*; Casp3 SENP sel: 94.2*; Luc interf: 92.9*

Results for COc1cccc(N/C=C/C(=O)c2ccc(C)cc2)c1 ?
HSP90 inh: 19.5*; SENP8 block-1: 94.8*; SENP8 block-2: -173.7; SENP7 block: 96.2*; SENP6 block: 90.9*; HSP90 inh confirm: 34.5*; FLuc counter: 27.8*; SENP8 conf: 96.4*; SENP6 conf: 97.5*; SENP7 conf: 101.0*; Casp3 SENP sel: 94.3*; Luc interf: 92.8*

How did CCOc1cc(/C=C2/C(=O)N(c3ccccc3)N=C2C)ccc1OC(=O)c1ccco1 do in these assays?
HSP90 inh: 27.0*; SENP8 block-1: 7.1; SENP8 block-2: 65.9*; SENP7 block: 68.4*; SENP6 block: 33.6; HSP90 inh confirm: -8.4; FLuc counter: 4.5; SENP8 conf: -22.7; SENP6 conf: -0.8; SENP7 conf: -3.9; Casp3 SENP sel: -7.2; Luc interf: -3.7

How did O=C(O)CC12CSc3[nH]c(=O)sc3C1c1ccccc1OC2=O (stereo unspecified) do in these assays?
HSP90 inh: -0.5

What do the screens show for `CCc1ccc(C(=O)Nc2nc3ccccc3[nH]2)cc1`?
HSP90 inh: 79.6*; SENP8 block-1: 93.6*; SENP8 block-2: 1.7; SENP7 block: 97.4*; SENP6 block: 95.7*; HSP90 inh confirm: 90.5*; FLuc counter: 85.0*; SENP8 conf: 55.5*; SENP6 conf: 76.1*; SENP7 conf: 86.4*; Casp3 SENP sel: 84.2*; Luc interf: 11.7

Results for Cc1nnc(NC(=O)C2COc3ccccc3O2)s1 (stereo unspecified) ?
HSP90 inh: 0.6; SENP8 block-1: -4.1; SENP8 block-2: 3.6; SENP7 block: 5.3; SENP6 block: -11.0

Results for Cc1ccc(-c2cc(C(=O)N3CCCCCC3)no2)cc1 ?
HSP90 inh: 22.9*; SENP8 block-1: 49.4; SENP8 block-2: 6.7; SENP7 block: 47.3; SENP6 block: 60.8*; HSP90 inh confirm: 28.9*; FLuc counter: 20.1*; SENP8 conf: 17.6; SENP6 conf: 35.5; SENP7 conf: 23.8; Casp3 SENP sel: 18.3; Luc interf: -2.4

How did Oc1ccc(Cl)cc1CNc1cccc2cccnc12 do in these assays?
HSP90 inh: 26.6*; SENP8 block-1: 88.3*; SENP8 block-2: 34.9; SENP7 block: 64.8*; SENP6 block: 83.7*; HSP90 inh confirm: 3.2; FLuc counter: -4.4; SENP8 conf: -7.1; SENP6 conf: 18.1; SENP7 conf: 5.1; Casp3 SENP sel: 4.3; Luc interf: 5.9

Results for Cc1nc2ccc(NC(=O)c3ccc(Cl)c([N+](=O)[O-])c3)cc2s1 ?
HSP90 inh: 0.5; SENP8 block-1: -10.9; SENP8 block-2: 0.3; SENP7 block: -3.9; SENP6 block: -3.6

Results for CCOC(=O)C1=C(C)NC(C)=C(C(=O)OCC)C1C(=O)OCC(=O)N1CCCCC1C (stereo unspecified) ?
SENP8 block-1: 6.6; SENP8 block-2: -355.0; SENP7 block: -1.2; SENP6 block: -3.2

Screening results as filed in PubChem.
